Assay results taken from PubChem BioAssay AID1117279 (The Scripps Research Institute Molecular Screening Center, 2014).
In all, about 1,100 compounds went through this assay and about 40 (4%) were called active.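 Rule for the calls: active = average inhibition above the solvent-only control wells' mean plus 3 SD (cut at about 15% in these data); inactive = the rest.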 Not all results are given here.

Experiment: compounds lowering TTR transcription reporter in HuH7 – cell-based, luminescence, HuH7 hepatoma, counter-screen for TTR transcription activator project (AID 1117279);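 note: 0% = cells with DMSO only and 100% = cells with inhibitor control FD; inhibitors lower well luminescence so higher value means more inhibition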
Conditions: HuH7 TTR promoter-Gaussia luciferase reporter, at 16.7 µM, stronger effect = higher value

Compound | inhibition
COc1ccc(S(=O)(=O)NCC(=O)NCc2cc(=O)n(C)c(=O)n2C)cc1F | -4.59% (inactive)
Cn1cc(CN2CCCC(CO)C2)c(-c2ccc(Oc3ccccc3)cc2)n1 (stereo unspecified) | -9.5% (inactive)
Nc1nc(SCC(=O)Nc2ccc(Cl)c([N+](=O)[O-])c2)n[nH]1 | -10% (inactive)
Cc1cc(C)c2nc3nc(C)cc(C)c3c(N)c2c1 | -40.1% (inactive)
Cc1c(C#N)c(NC(=O)c2ccccc2)n(Cc2ccccc2)c1C | -8.18% (inactive)
COC(=O)c1cnn2c(C(F)(F)F)cc(-c3ccco3)nc12 | 2.2% (inactive)
O=C(Nc1ccccc1C(=O)N1CCCCCC1)c1ccccc1Cl | -17.5% (inactive)
C=C1C(C(C)C)N(C)C2=NC(c3ccccc3)CC(=O)N12 (stereo unspecified) | -4.18% (inactive)
C(=N\n1cnnc1)/c1cccnc1 | -6.37% (inactive)
N=c1ccn(CC(=O)NC(N)=O)c2ccccc12 | -11.8% (inactive)
CCCCN(C)CCNC(=O)C1CCCN(S(=O)(=O)c2cccc3nsnc23)C1 (stereo unspecified) | -18% (inactive)
O=C(NNC1=NCCC1)c1cccc(S(=O)(=O)N2CCCCC2)c1 | -4.93% (inactive)
O=C(NC(=O)c1ccccc1N1CCCCC1)Nc1ccc(Br)cc1 | -2.62% (inactive)
C/C(CC(=O)Nc1ccc(N(C)C)cc1)=N\NC(=O)c1ccccc1F | -16.7% (inactive)
CCOC(=O)c1c(-c2ccccc2)oc2ccc(OCC(N)=O)cc12 | -17.5% (inactive)
CSCCC(NC(N)=O)C(=O)N(C)CC(=O)Nc1ccc(C)cc1 (stereo unspecified) | -0.9% (inactive)
Cc1ccc(CN2CCCOCCS2(=O)=O)cc1 | -6.05% (inactive)
COc1cccc(-c2cnc(C(O)c3ccccc3OC)[nH]2)c1 (stereo unspecified) | -13.2% (inactive)
COc1ccccc1N1CCN(Cc2cc(OC)c3c(c2)OCO3)CC1 | -8.45% (inactive)
O=S(=O)(NCCCN1CCOCC1)c1ccc(F)c(Cl)c1 | -2.54% (inactive)
COc1ccc(-c2oc3ncn(Cc4ccco4)c(=N)c3c2-c2ccc(OC)cc2)cc1 | 1.5% (inactive)
Cc1nc(-c2ccc(Cl)cc2)sc1C(=O)NN | -6.37% (inactive)
CCCCc1cc(=O)oc2cc(C)cc(OCc3nn[nH]n3)c12 | -25.9% (inactive)
O=C(O)C1OC(C(=O)O)C2C1C(F)(F)C2(F)F (stereo unspecified) | -13.2% (inactive)
COc1ccc(C2c3ccc(O)cc3Oc3ncn(CCCO)c(=N)c32)cc1OC (stereo unspecified) | -4.61% (inactive)
CCOc1ccccc1NC(=O)COc1ccc(S(=O)(=O)N2CCCC2)cc1 | -35.5% (inactive)

Compound | inhibition
O=C(O)Cn1c(Cc2ccccc2)nc2ccccc21 | -10% (inactive)
O=C(Nc1cccc(O)c1)c1ccc(C(=O)c2ccccc2)o1 | -11.2% (inactive)
Cc1cccc(C)c1NC(=O)CN1C(=O)C(C)Oc2ccccc21 (stereo unspecified) | 1.63% (inactive)
CC(C)NC(=O)c1ccc(Sc2ccccc2)c([N+](=O)[O-])c1 | -1.16% (inactive)
O=C1c2cccc(OCC(=O)N3N=C(c4cccs4)CC3c3ccc(F)cc3)c2CCN1Cc1ccccc1 (stereo unspecified) | 9.54% (inactive)
CCCCCc1ccc(-c2cn(Cc3ccc4ccccc4c3)nn2)cc1 | -10.2% (inactive)
CCOc1ccc(NC(=O)COc2ccc(S(=O)(=O)N3CCCC3)cc2)cc1 | -11.3% (inactive)
O=C(NNC(=O)c1cc(S(=O)(=O)N2CCCCC2)ccc1Cl)c1ccccc1O | -22.3% (inactive)
Cc1cccc(N2C(=O)CC(SC(N)=Nc3ccccc3)C2=O)c1 (stereo unspecified) | -9.09% (inactive)
CCCCOCCCNC(=O)C[C@H]1C[C@@]2(C(=O)OC)C(=C[C@H](C(C)(C)C)O[C@@H]2C)N(CCc2ccc(OC)c(OC)c2)C1=O | -3.28% (inactive)
O=C(CCC(=O)c1cccs1)NCc1ccccc1 | -6.29% (inactive)
Cc1cc(C)c(C#N)c(N2CCC(C(N)=O)CC2)n1 | -15.2% (inactive)
CCOC(=O)c1cc(-c2ccc(Cl)s2)nc2c1c(C)nn2C | -14.6% (inactive)
COc1cc(N2C(=O)CC3(CCCC3)CC2=O)cc(OC)c1OC | -8.06% (inactive)
Brc1ccc(/C=N/N2CCN(C3c4ccccc4-c4ccccc43)CC2)s1 | -10.1% (inactive)
O=C(NCCCNC(=O)c1ccccc1Cl)c1cnccn1 | -8.25% (inactive)
COc1cc(C(C)=O)ccc1OC(C)C(=O)Nc1ccc(S(=O)(=O)N2CCCC2)cc1 (stereo unspecified) | -21.8% (inactive)
Cc1c(NS(=O)(=O)c2ccc(NC3CCCC3)c([N+](=O)[O-])c2)c(=O)n(-c2ccccc2)n1C | 17.4% (active)
O=C(CS(=O)(=O)c1ccccc1)Nc1ccc(S(=O)(=O)Nc2ccccn2)cc1 | -15.3% (inactive)
O=S(=O)(NCc1ccccc1Br)c1ccccc1Br | 6.86% (inactive)
N#Cc1cccc(CN2CCC(=O)N(CCO)CC2)c1 | -7.6% (inactive)
CCOc1ccc(N=C2NC(=O)S/C2=C\c2ccc(O)cc2)cc1 | 24.4% (active)
CC(C)(C)C1CCC(OC(=O)CCC(=O)Nc2ccccc2)CC1 (stereo unspecified) | -7.82% (inactive)
C[C@H](NC(=O)C1CCN(S(=O)(=O)c2ccccc2)CC1)C(=O)NCc1ccccc1 | -13.1% (inactive)
Cc1ccccc1/[N+]([O-])=C/c1ccncc1 | -5.47% (inactive)
